In PubChem BioAssay (NCI) one finds growth data, which are given here for 23 molecules.

Compounds without any hit were thinned out: in the full panel of roughly 83,000, 20% have a hit.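 Single-concentration screen, 48 h exposure, 96-well plates. Endpoint: percent growth. Below 10 = active.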 A number with no mark means an inactive call. The source made the active and inactive calls.

The subject of the assay is HOP-92 NSCLC. In words: NCI-60 one-dose screen, 48 h (100 = growth as untreated, 0 = no growth, -100 = all killed). The conditions noted are these: 10 µM unless noted.
Take `C(=N\Nc1ccccn1)/c1ccccn1`: the growth was 79.1%.
As to `O=C1C=CC(=O)N1c1ccc(Cc2ccc(N3C(=O)C=CC3=O)cc2)cc1`, the growth is 90%.
In the case of `COc1cc(NC(N)=NCC(C)(C)COc2ccc(C(F)(F)F)cc2)cnc1C#N` it was -9.25% (active); in that of `CCOC(=O)C(Cc1cc(I)c(O)c(I)c1)NC(=O)c1ccccc1` (stereo not drawn), -14.2% (active).
As for `CCn1cc2c(cc1=O)-c1nc3ccccc3c3ccnc(c13)C2=O`, the figure is 56.6%.
As for `Nc1c(C(=O)Nc2ccccc2)sc2nc3c(cc12)CN(CCc1ccccc1)CC3`, the figure is 75.5%; as for `COc1ccc2nc3cc(Cl)ccc3c(NCCNCC(O)CO)c2c1` (stereo not drawn), 13.1%; as for `COc1ccc(C2c3ccc4ccccc4c3Oc3ncnc(N)c32)cc1` (stereo not drawn), 70.4%.
Regarding `CCCCCCCCCCCCCCCC[N+]1(CC)CCCC1`, the growth was -29.1% (active).
In the case of `O=C1O[C@H]([C@H](O)CO)C(O)=C1O` it was 109%; in that of `Cc1cc2c(cc1C)NC1=C(N2)OC(c2c3ccccc3cc3ccccc23)C1=O` (stereo not drawn), 71.9%; in that of `O=C(CN1CCN(c2cc3c(cc2F)c(=O)c(C(=O)O)cn3C2CC2)CC1)Nc1cc(=O)[nH]c(=O)[nH]1`, 88.7%.
In the case of `NC(N)=Nc1ccc(S(=O)(=O)O)cc1` it was 84.3%; in that of `COc1cc(C#N)cc(OC)c1OCCN(CCOc1c(OC)cc(C#N)cc1OC)S(=O)(=O)c1ccc(C)cc1`, 88.5%.
As for `C[C@@H]1CC[C@@H]2[C@@H]1[C@H](OC(=O)/C=C/c1ccccc1)[C@]1(C3CCCCC3)C[C@@H](OC(=O)CO)[C@@]2(C)O1`, the growth was 55.3%.
As for `O=S(=O)(Nc1ccc(Cl)cc1Cl)c1ccc(-c2cnc(C3CC3)o2)cc1`, the figure is 51.2%; as for `O=[N+]([O-])c1cccc(-c2nc3sccn3c2-c2ccnc(NCCNS(=O)(=O)c3ccc(C(F)(F)F)cc3)n2)c1`, 44.7%.
In the case of `CC[C@@H](C)OC(=O)c1nn(C(C)=O)c2ccccc12` it was 104%; in that of `CCN(CC)CC(O)CNc1c2ccc([N+](=O)[O-])cc2nc2cc(OC)c(OC)cc12` (stereo not drawn), -57.4% (active).
As for `CN1/C(=C\C=C\C2=[N+](C)c3ccccc3C2(C)C)C(C)(C)c2ccccc21`, the figure is -18.1% (active); as for `COc1ccc(-c2nn(-c3ccccc3)cc2/C=C2\SC(=O)NC2=O)cc1`, 96.6%; as for `O=C(O)c1ccc2c(c1Sc1ccccc1)C(=O)c1ccccc1C2=O`, 76.7%.
In the case of `CCOC(=O)C12CCCC1=CC(=O)CC2` (stereo not drawn), the growth is 107%.
